Results filed as inconclusive are left out. Calls of active or inactive are those of the source. Calls come from the whole dose curve; as a rule, active = well fitted inhibition curve with a large enough effect; inconclusive = small, poorly fitted or top-dose-only effect; inactive = flat fitted curve, though single readings scatter.
system: HACAT; experiment: qHTS assay to identify novel small-molecules to repurpose for Merkel cell carcinoma treatment (AID 1296009); details: MCC and control cell lines, CellTiter-Glo viability, 72 h; at 44.8 µM (top of the series) unless noted; note: nearly all actives have a fitted effect of over 60% in size
Summary of the method: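 Cell viability, measured as CellTiter-Glo luminescence, was normalized between DMSO and no-cell wells. The cells had been exposed to 8- or 11-point compound dilutions for 72 hr at 37 degree celsius.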

| Structure (SMILES) | outcome |
| --- | --- |
| CC(=O)NCCCCn1c2c(c3ccccc31)C(=O)NCC2 | inactive |
| Cc1nnc(C(C)C)n1C1CC2CCC(C1)N2CCC(NC(=O)C1CCC(F)(F)CC1)c1ccccc1 (stereo not given) | inactive |
| CC1=CC[C@]2(C(=O)O[C@@H]3O[C@H](CO[C@@H]4O[C@H](CO)[C@@H](O[C@@H]5O[C@@H](C)[C@H](O)[C@@H](O)[C@H]5O)[C@H](O)[C@H]4O)[C@@H](O)[C@H](O)[C@H]3O)CC[C@]3(C)C(CCC4[C@@]5(C)C[C@@H](O)[C@H](O)[C@@](C)(CO)C5CC[C@]43C)C2C1C (stereo not given in full) | inactive [at 9.27 µM] |
| COc1ccc(/C=C/C(=O)O[C@@H]2[C@@H](O)[C@H](C)O[C@@H](OC3C4C=COC(O[C@@H]5O[C@H](CO)[C@@H](O)[C@H](O)[C@H]5O)C4C4(CO)OC34)[C@@H]2O)cc1OC (stereo not given in full) | inactive [at 17.4 µM] |
| C=C(C)[C@H]1C[C@@H](O)C(=C)CC[C@@H](O)C(=C)[C@@H](O)C1 | inactive |
| CC1(C)CC2C(O)C3=C(CC(C)(O)C2C1)C(=O)OC3O (stereo not given) | inactive |
| Oc1ccc([C@H]2COc3cc(O)ccc3C2)cc1 | inactive |
| CC(=C/C(=O)O)/C=C/[C@]1(O)[C@@]2(C)CO[C@]1(C)C[C@H](O[C@@H]1O[C@H](CO)[C@@H](O)[C@H](O)[C@H]1O)C2 | inactive [at 17.4 µM] |
| C[C@@H]1C(=O)O[C@H]2[C@H]1CC[C@@]1(C)C(=O)C=C[C@](C)(O)[C@H]21 | inactive |
| CC1(C)C[C@H]2C3=CCC4[C@@]5(C)CC[C@H](O[C@H]6O[C@H](C(=O)O)[C@@H](O)[C@H](O)[C@H]6O[C@H]6O[C@H](CO)[C@@H](O)[C@H](O)[C@H]6O[C@@H]6O[C@H](CO)[C@@H](O)[C@H](O)[C@H]6O)[C@](C)(CO)C5CC[C@@]4(C)[C@]3(C)CC[C@@]2(C)[C@H](O[C@@H]2OC[C@H](O)[C@H](OC3O[C@H](CO)[C@@H](O)[C@H](O)[C@H]3O)[C@H]2O)[C@@H]1O (stereo not given in full) | inactive [at 9.27 µM] |
